# USP10 inh – inhibitors of human USP10 deubiquitinase | purified USP10, Ub-rhodamine fluorescence, 60 min | inhibition, % at 20 µM | 1.1% of 47,000 active
# UCHL1 inh – human UCHL1 deubiquitinase inhibition. purified UCHL1, Ub-rhodamine cleavage fluorescence. AID 1645859. inhibition, % at 20 µM. 0.2% of 47,000 active. P09936
# USP7 block – human USP7 deubiquitinase inhibition; Q93009; purified USP7, Ub-rhodamine cleavage fluorescence; inhibition, % at 20 µM; 0.3% of 47,000 active
# USP8 inh – blocks human USP8 ubiquitin-rhodamine cleavage; P40818; purified USP8, Ub-rhodamine cleavage fluorescence, 30 min; inhibition, % at 20 µM; 4.2% of 47,000 active; AID 1645853
# Active calls of the source: *. A selection: hits, their analogues and other compounds. The true share with any hit is near 4.6%. Rule as the data show it: active = inhibition above about 30%; inactive = the rest.
SMILES,USP10 inh,UCHL1 inh,USP7 block,USP8 inh
Cc1ccc(S(=O)(=O)NCC(c2ccc3c(c2)CCN3C)N2CCCC2)cc1 (configuration not stated),-1,-2,0,-17
Cc1c(C(=O)NCC(F)(F)F)nnn1-c1cccc2c1CCN(C1CCOCC1)C2,-7,-11,-13,-7
O=C1c2[nH]nc(-c3ccccc3O)c2C(c2ccc(F)cc2)N1Cc1ccco1 (configuration not stated),18,12,9,71*
COc1ccc(-c2nn(-c3ccccc3)c3[nH]c(=O)c(CNC4CCCC4)cc23)cc1,-8,-9,5,26
COc1ccc2[nH]c(CN3CCOC(C)(C(N)=O)C3)cc2c1 (configuration not stated),-3,0,4,-9
COc1cccc(NC(=O)N2CCN(C(=O)C(C)C)CC3(CNC(=O)C3)C2)c1 (configuration not stated),-1,-2,1,-60
O=C(COc1ccc(F)cc1)Nc1noc(-c2ccccc2)n1,2,2,6,24
O=C(Cc1nnc(-c2cnccn2)o1)NCc1ccc(Cl)cc1,-1,-1,-1,-5
CC1CCCCN1c1nc(F)c2c(c1F)S(=O)(=O)CCN2Cc1ccccc1 (configuration not stated),-4,5,-3,89*
Cc1cccc(N2CCN(S(=O)(=O)c3nn(C)cc3C(=O)O)CC2)c1,1,0,0,-243
CC(C)(C)c1ccc(S(=O)(=O)Nc2ccc(Cc3ccncc3)cc2)cc1,6,11,16,-68
CCCCC(=O)Nc1nnc(C2CC(=O)N(c3ccc(C)cc3)C2)s1 (configuration not stated),4,0,3,52*
Cc1ccc(S(=O)(=O)Nc2ccc3[nH]cc(Cl)c3c2)cc1,9,7,14,42*
O=C(O)c1c(CNCc2cccnc2)c2ccccc2n1Cc1ccccc1F,-4,-4,-64,-23
O=C(CNC(=O)c1ccc2nc(-n3cccc3)sc2c1)NCc1ccccc1Cl,-6,0,9,46*
CC(=O)N1CCc2cc(S(=O)(=O)NCCc3cccc(F)c3)ccc21,-4,0,0,12
CN(C)CCNCc1cccc(Oc2nnnn2-c2ccccc2)c1,1,-2,-3,0
Cn1c(CCNC(=O)c2[nH]nc3c2CCc2ccccc2-3)nc2ccccc21,18,-2,-1,59*
Cc1ccc(S(=O)(=O)Nc2ccc(O)c(S(=O)(=O)c3ccc(C)cc3)c2)cc1,13,5,7,33*
O=C(NCc1cccc(F)c1)c1cc(OCc2ccccc2)nc2ccccc12,0,-6,2,-73
COc1ccc(-c2cc(C(=O)Nc3nc(-c4ccccc4)c(C)s3)c3ccccc3n2)c(OC)c1,8,3,5,-72

# Source: PubChem
